An excerpt weighted towards active compounds, which were near 3.5% of everything screened.
Tau ThT inhib – tau fibrillization inhibition (ThT binding) | P10636 | recombinant tau K18 P301L, heparin-induced fibrillization, ThT fluorescence | Potency, µM (series often up to 57.4 µM), actives largely listed as inhibitors | 270,000 compounds, 2.1% hits; further: nearly all actives have a fitted effect of over 55% in size
Target sequence (P10636 561-689 P618L limits assumed): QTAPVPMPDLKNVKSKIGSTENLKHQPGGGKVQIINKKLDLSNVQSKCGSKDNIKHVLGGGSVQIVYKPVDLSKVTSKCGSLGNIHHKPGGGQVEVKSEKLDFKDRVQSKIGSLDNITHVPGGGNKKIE
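Heparin-induced fibrillization of the P301L-mutant K18 repeat-domain fragment of human tau was followed by ThT binding in quantitative high-throughput format.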
TRb-SRC2 inh – disrupts binding of human TR beta to SRC2 | 280,000 compounds, 0.065% hits | TRbeta-SRC2 peptide binding, fluorescence polarization; receptor liganded with 1 µM T3 | Potency, µM (doses to about 106 µM), most hits filed as inhibitors | P10828; further: nearly all actives have a fitted effect of over 50% in size
Target sequence (P10828 whole entry, looked up): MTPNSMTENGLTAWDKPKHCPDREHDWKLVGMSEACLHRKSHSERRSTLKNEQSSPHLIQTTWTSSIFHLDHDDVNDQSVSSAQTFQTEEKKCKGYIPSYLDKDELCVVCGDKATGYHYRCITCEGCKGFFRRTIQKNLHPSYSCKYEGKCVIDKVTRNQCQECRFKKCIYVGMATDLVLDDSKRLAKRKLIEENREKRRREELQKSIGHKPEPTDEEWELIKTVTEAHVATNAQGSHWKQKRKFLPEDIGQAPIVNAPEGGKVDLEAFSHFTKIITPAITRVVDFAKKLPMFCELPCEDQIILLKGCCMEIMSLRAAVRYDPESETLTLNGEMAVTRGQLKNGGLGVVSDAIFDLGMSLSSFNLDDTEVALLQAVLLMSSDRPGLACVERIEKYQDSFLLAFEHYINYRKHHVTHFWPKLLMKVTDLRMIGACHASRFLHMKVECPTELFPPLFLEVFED
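Fluorescence polarization of 20 nM Texas Red SRC2 peptide (20-aa NR interaction domain) bound to 0.6 uM human TRb ligand-binding domain, with 1 uM T3, after 5 hr at ambient temperature; inhibition seen as decreased polarization.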
Tau FP inhib – inhibitors of human tau fibril formation. P10636. Potency, µM (highest dose often 57.7 µM), hits mostly inhibitors. K18 P301L tau heparin fibrillization, Alexa594 FP, 6 h. 280,000 compounds, 0.39% hits; further: nearly all actives have a fitted effect of over 55% in size
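FP of Alexa 594-tau after heparin (20 uM) induction. Substrate: human K18 P301L, 15 uM unlabeled, 0.24 uM labeled. Buffer 100 mM sodium acetate pH 7. 6 hr, 37 C.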
Tau fluor cs – counter-screen for tau fibril formation inhibitors | tau K18 P301L Alexa594 fluorescence, heparin fibrillization | Potency, µM (series often up to 57.7 µM) | 280,000 compounds, 0.93% hits | AID 1463; further: nearly all actives have a fitted effect of over 55% in size
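Human K18 P301L tau (15 uM unlabeled plus 0.24 uM Alexa 594-labeled, final) in 100 mM sodium acetate pH 7 was mixed with compound and 20 uM heparin and incubated 6 hr at 37 C.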
JMJD2E inh – JMJD2E (human) inhibition. B2RXH2. AID 2147. JMJD2E catalytic domain, FDH-coupled NADH fluorescence (FDH is formaldehyde dehydrogenase). 230,000 compounds, 1.6% hits. Potency, µM (titrated, usually from 57.1 µM), most hits filed as inhibitors; active means well fitted inhibition curve with a large enough effect, not every such curve was filed as active; inconclusive means small, poorly fitted or top-dose-only effect, or another doubt; inactive means no such curve, though single readings can be large or run the other way; further: nearly all actives have a fitted effect of over 50% in size
TexasRed fluor – counter-screen for TRb-SRC2 inhibitors: fluorescence interference; AID 1479; 280,000 compounds, 0.29% hits; TRb/SRC2 Texas Red total fluorescence interference; Potency, µM (doses to about 106 µM); active means well fitted curve in either direction with a large enough effect; inconclusive means small, poorly fitted or top-dose-only effect
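Human TRb ligand-binding domain at 0.6 uM with 20 nM Texas Red SRC2 peptide in Tris buffer containing 1 uM T3 and 5% DMSO, incubated with compound 5 h at ambient temperature. Total fluorescence (555/632 nm) calculated as parallel + 2 × perpendicular.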
Tau fibril TEM – Inhibits human tau fibrillization; recombinant tau K18 P301L fibrillization, TEM grading; hits give high values; 45 compounds, 70% hits; shares compounds with Tau ThT inhib; AID 1719; fibril grade (0 = clumped fibrils, 4 = only tiny pieces) (concentration not given with the values);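 active means compounds whose electron micrographs showed tau fibrils broken into shorter filaments or fragments, graded high on fibril breakup; inconclusive means micrographs gave an unclear fibril picture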
tau fibril sed – reduces sedimented tau K18 P301L aggregates | 110 compounds, 50% hits | AID 1720 | recombinant tau K18 P301L (four-repeat tau fragment), sedimentation SDS-PAGE densitometry | shares compounds with Tau ThT inhib | inhibition, % at 100 µM; in the data active means inhibition above about 40%; inconclusive means no clear call, values can overlap the other calls; inactive means below about 18%
Of the large screens only hits and unclear results are named; the others gave an inactive call (follow-up assays come after a bar, where shown); [ ] = dose if it differs, or a comment. Unless noted, the call rests on the fitted dose curve; in most records, active means well fitted curve in the direction sought with a large enough effect; inconclusive means small, poorly fitted or top-dose-only effect, or another doubt; inactive means no such curve, though single readings can be large; an effect the other way counts as inactive or inconclusive.

Nc1scc2c(C(=O)NCc3ccccc3)nn(-c3ccccc3)c(=O)c12	none (no result: Tau ThT inhib, TRb-SRC2 inh, Tau FP inhib, Tau fluor cs, JMJD2E inh, TexasRed fluor) | tau fibril sed 54
CCCCC(=O)OC1=C(C(=O)c2ccccc2)N(C)S(=O)(=O)c2ccccc21	Tau ThT inhib 14µM (no result: JMJD2E inh)
COc1cc(/C=C/C(=O)c2c(O)ccc3c(C)cc(=O)oc23)ccc1O	Tau ThT inhib 15.8µM
c1ccc2c(c1)Nc1ccncc1S2	Tau ThT inhib inconclusive, Tau fluor cs inconclusive
CCN(c1ccccc1)S(=O)(=O)c1nnc(NC(=O)c2ccccc2)s1	Tau ThT inhib 15.8µM (no result: JMJD2E inh)
CC(C)Oc1cccc(C(=O)NC(=S)Nc2ccc(N3CCN(C)CC3)cc2)c1	Tau ThT inhib inconclusive, Tau FP inhib inconclusive, Tau fluor cs inconclusive
Oc1ccc2ccccc2c1C=Nc1ccccc1-c1nc2ccccc2[nH]1	Tau ThT inhib 28µM, TRb-SRC2 inh inconclusive, Tau fluor cs inconclusive, JMJD2E inh inconclusive
O=C(c1ccc(F)cc1)C1CCN(C(=O)Nc2ccccc2Cl)CC1	none
N#C/C(=C/c1ccc2c(c1)OCO2)C(=O)NCCc1c[nH]c2ccccc12	Tau ThT inhib 12.6µM, Tau fluor cs 20µM[quencher]
C=C(C)COc1ccc(-c2[nH]ncc2Oc2cccc(OC)c2)c(O)c1	Tau FP inhib inconclusive, Tau fluor cs 8.91µM[quencher]
COc1ccc2c(c1)CCC1C2CC[C@@]2(C)C(O)CCC12 (stereo partly specified)	none
Cn1cc([N+](=O)[O-])c(C(=O)Nc2nc(-c3ccc(Cl)cc3)cs2)n1	Tau ThT inhib inconclusive, Tau fluor cs 13µM[quencher]
CN(C)/C=N/C(=S)Nc1ccc(Cl)c(Cl)c1	none
CCc1nn2c(-c3ccccc3OC)ccnc2c1-c1ccccc1	Tau ThT inhib inconclusive (no result: JMJD2E inh)
COc1cccc(/C=N/Nc2ncnc3scc(-c4ccccc4)c23)c1O	Tau FP inhib inconclusive, Tau fluor cs inconclusive, JMJD2E inh 14µM
CCOC(=O)CN1C(=O)S/C(=C/c2cccc([N+](=O)[O-])c2O)C1=O	Tau ThT inhib 13µM
CC(=O)Nc1cccc(Oc2ncnc3scc(-c4ccccc4)c23)c1	none
CC(C)CC(=O)NC(=S)Nc1ccc(Cl)cn1	TexasRed fluor 3.98µM[quencher]
COc1ccc(CCNC(=O)c2c[nH]n3c(=O)c(Cc4ccccc4Cl)c(C)nc23)cc1OC	none (no result: JMJD2E inh)
Cn1cc(C=C2C(=O)Nc3cccnc32)c2ccccc21	Tau ThT inhib 10µM, Tau fluor cs inconclusive (no result: JMJD2E inh)
O=C(O)CC1S/C(=N/N=C/c2ccc(-c3ccc(Cl)cc3[N+](=O)[O-])o2)NC1=O (stereo unspecified)	Tau ThT inhib 1µM, TRb-SRC2 inh inconclusive, Tau FP inhib 1.6µM, Tau fluor cs inconclusive, JMJD2E inh inconclusive | Tau fibril TEM 3 | tau fibril sed 74
Nc1scc2c(C(=O)O)nn(-c3ccccc3)c(=O)c12	none (no result: Tau ThT inhib, TRb-SRC2 inh, Tau FP inhib, Tau fluor cs, JMJD2E inh, TexasRed fluor) | tau fibril sed 84
CCNc1ccc(C(=O)NN=C2CCCC2)cc1[N+](=O)[O-]	Tau ThT inhib 8.9µM
O=C(NCc1ccccn1)c1ccc(N2CCCC2)c([N+](=O)[O-])c1	none
CCc1nn2c(-c3ccccc3OC)ccnc2c1-c1ccc(F)cc1	Tau ThT inhib inconclusive, Tau fluor cs inconclusive, TexasRed fluor 8.9µM[quencher] (no result: JMJD2E inh)
Cc1cc(C)cc(OC(=O)CS(=O)c2ccc(C(F)(F)F)cc2[N+](=O)[O-])c1 (stereo unspecified)	Tau ThT inhib 13µM, Tau FP inhib inconclusive, Tau fluor cs inconclusive
Cc1noc(C)c1S(=O)(=O)NCC(=O)O	none
COC(=O)c1c(C)sc(-c2c(-c3ccc(F)cc3)[nH]c3[nH]c(=O)[nH]c(=O)c23)c1O	Tau ThT inhib inconclusive, Tau fluor cs 10µM[quencher], TexasRed fluor inconclusive (no result: JMJD2E inh)
CCCCNC(=O)C(C#N)c1nc2ccccc2nc1N1CCN(c2ccccc2F)CC1 (stereo unspecified)	Tau ThT inhib inconclusive, JMJD2E inh 32µM
CCC(=O)Nc1ccc(C(=O)N/N=C/c2c(C)[nH]c3ccccc23)cc1	Tau ThT inhib 11µM, Tau FP inhib inconclusive, Tau fluor cs inconclusive
Brc1ccc(-c2csc(N/N=C/c3ccco3)n2)cc1	Tau ThT inhib 16µM, Tau fluor cs 18µM[quencher], JMJD2E inh inconclusive
O=C(Cc1cccc2ccccc12)NN1C(=O)C2C(C1=O)C1C=CC2C12CC2 (stereo unspecified)	none
Cc1c(C(=O)NCc2ccc3c(c2)OCO3)oc2ccc(S(=O)(=O)N3CCCC3)cc12	JMJD2E inh 35µM
CC(=O)n1cc([C@H]2C=C(C(=O)N3CCN(Cc4ccccc4)CC3)O[C@@H](OCCCCO)C2)c2ccccc21	JMJD2E inh inconclusive
COc1ccc(-c2[nH]ncc2Oc2ccccc2OC)c(O)c1	Tau fluor cs 25.1µM[quencher]
c1ccc2sc(Nc3nc4cc5c(cc4s3)OCO5)nc2c1	none
CC1(C)OC(=O)NC1=O	none
CCN(CC)c1ccc(N=Nc2nn(C)c(C)c2[N+](=O)[O-])cc1	Tau ThT inhib 15.8µM, Tau fluor cs inconclusive
COc1cc(/C=C2\CC/C(=C\c3ccc(OCCO)c(OC)c3)C2=O)ccc1OCCO	Tau ThT inhib 14µM, Tau FP inhib inconclusive
COc1cccc(-c2cn3c(n2)sc2cc(C(=O)NCCC4=CCCCC4)ccc23)c1	none (no result: JMJD2E inh)
O=[N+]([O-])c1ccc(O)c(/C=N/NC(=S)Nc2ccc(Cl)cc2Cl)c1	Tau fluor cs inconclusive, JMJD2E inh 8.9µM (no result: Tau ThT inhib)
N#Cc1ccc(OC(=O)c2cc(-c3ccc4c(c3)OCCO4)on2)cc1	none (no result: JMJD2E inh)
Cc1cc(C)c(C)c(N=Nc2nc3ccccc3n2C)c1C	Tau ThT inhib 8.91µM, Tau fluor cs inconclusive, JMJD2E inh inconclusive
Cc1ccc2c(CC(=O)N(Cc3ccc(Cl)cc3)Cc3ccco3)coc2c1	Tau ThT inhib inconclusive, TexasRed fluor 1.12µM[quencher] (no result: JMJD2E inh)
CC(/C=N/N1CCN(c2ccccc2)CC1)=C\c1ccco1	Tau ThT inhib inconclusive
CN(C)c1ccc(N=Nc2ccccc2C(=O)OCC(=O)N(C)C2CCCCC2)cc1	Tau ThT inhib 7.9µM, Tau fluor cs inconclusive
OC(CNC1Cc2ccccc2C1)COc1ccc(Cl)cc1 (stereo unspecified)	none (no result: Tau ThT inhib)
